The values below come from PubChem BioAssay (EPA / NIEHS).

By AC50 is commonly meant the concentration giving half of the maximal activity seen.

Values joined by “and” are separate entries in the source; they are usually repeats but may differ in a detail not shown here. Equal entries are not always repeated. Active and inactive are the calls of the source. How the source made its calls: active means hit-call score of the fitted dose curve at least 0.9, where 1 is the maximum; inactive means score below 0.9.

Read-out in this experiment: Interleukin-1 alpha (IL1a), IL1A (gene 3552)
Kind of experiment: BSK_LPS_IL1a: BioMAP Diversity Plus: LPS Assay for Interleukin-1 alpha (IL1a) Biomarker Activity (AID 2283080). The following applies: primary human HUVEC with PBMC; actives raise or lower the signal. On the procedure:
BSK_LPS is a cell-based, multiplexed-readout assay that uses umbilical vein endothelium and peripheral blood mononuclear cells, a human vascular primary cell co-culture, with measurements taken at 24 hours after chemical dosing in a 96-well plate.BSK_LPS_IL1a is an assay component measured in the BSK_LPS assay. It measures IL-a antibody related to regulation of gene expression using ELISA technology.Data from the assay component BSK_LPS_IL1a was analyzed into 1 assay endpoint. This assay endpoint, BSK_LPS_IL1a, was analyzed with bidirectional fitting relative to DMSO as the negative control and baseline of activity. Using a type of binding reporter, gain or loss-of-signal activity can be used to understand changes in the signaling as they relate to the gene IL1A. Furthermore, this assay endpoint can be referred to as a primary readout, because this assay has produced multiple assay endpoints where this one serves a signaling function. To generalize the intended target to other relatable targets, this assay endpoint is annotated to the cytokine intended target family, where the subfamily is interleukins.
The levels of cell surface (or secreted, indicated by the prefix "s") biomarker endpoints were measured by ELISA. Overt cytotoxicity to cells in confluent adherent cultures (all systems other than the BT system) was assessed by measuring total protein levels using sulforhodamine B (SRB) staining in parallel cultures at the time of biomarker measurements, indicated as SRB endpoints. For proliferation assays for adherent cell types, individual cell types are cultured at sub-confluence and relative cell numbers quantified by SRB staining at time points optimized for each system (48 h: 3C and CASM3C systems; 72 h: BT and HDF3CGF systems; 96 h: SAg system). SRB was performed by staining cells with 0.1% SRB after fixation with 10% TCA and reading wells at 560 nm.Viability and proliferation of PBMC (T cells) was quantified by Alamar Blue reduction for the SAg and BT systems. For PBMC viability (referred to as PBMC Cytotoxicity within the assay endpoint names), cells were plated (75,000/well in a 96-well plate) and then chemical samples added for 1 h before addition of activators, SEB and TSST-1 (20 ng/mL final concentration each). Cells were incubated for 90 h. Then, Alamar Blue (20 uL/well) (Invitrogen, Cat DAL1100) was added for 6 h, and the plates were read with a fluorescence microplate reader at 546/580 nm (excitation/emission). For PBMC proliferation, cells were plated and activated as above but incubated for only 16 h prior to addition of Alamar Blue. Plates were read after 6 h.
With `c1ccc(Sc2ccccc2)cc1`, the AC50 is 33.8 µM (active).

As for `C=C(F)C(=O)OC(C(F)(F)F)C(F)(F)F`, the outcome was inactive.

For the compound `C[C@]12CC[C@@H]3c4ccc(O)cc4CC[C@H]3[C@@H]1CC[C@@H]2O`, the result was inactive.

`CC(C)(C)c1cccc(O)c1`: the outcome was inactive.

Turning to `CCOC(=O)C=Cc1ccccc1`, the outcome was inactive.

Consider `OCC(F)(OC(F)(F)C(F)(OC(F)(F)C(F)(F)C(F)(F)F)C(F)(F)F)C(F)(F)F` (stereo not given), for which the AC50 is 5.01 µM (active) and 4.53 µM (active).

Regarding `COC(=O)c1ccc(C(=O)OC)cc1`, the outcome was inactive.

In the case of `CCC(=O)OCC=Cc1ccccc1`, the outcome was inactive.

In the case of `CCn1cc(C(=O)O)c(=O)c2ccc(C)nc21`, the outcome was inactive.

Turning to `CCCCOCCOCCO`, the outcome was inactive.

Consider `OCCN1CCOCC1`, for which the result was inactive.

For the compound `C=C(C)C(N)=O`, the outcome was inactive.

Consider `O=S(=O)(O)C(F)(F)C(F)(F)OC(F)(F)C(F)(F)F`, for which the result was inactive.

As to `Nc1ccc(N)c([N+](=O)[O-])c1`, the result was inactive.

For `CC(C)Cc1ccc(C(C)C(=O)O)cc1` (stereo not given), the result was inactive.

Regarding `CC(C)CCCC(C)(C)O`, the result was inactive.

As for `C=C1CC/C=C(\C)CC[C@@H]2[C@@H]1CC2(C)C`, the AC50 is 31.8 µM (active).

Consider `O=C(O)C(F)(F)C(F)(F)C(F)(F)C(F)(F)C(F)(F)C(F)(F)C(F)(F)C(F)F`, for which the result was inactive.

In the case of `COc1ccccc1NC(=O)CC(C)=O`, the outcome was inactive.

`CC(=O)CCC=C(C)CCC=C(C)C`: the result was inactive.

Consider `CCCCCCCCCC(=O)OCC`, for which the result was inactive.

For `CC(=O)c1ccc(C)cc1`, the result was inactive.

With `c1ccc2c(c1)-c1ccc3ccc4cccc5cc-2c1c3c45`, the result was inactive.

`CC(C)(CO)CO`: the outcome was inactive.

`CC/C(=C(\c1ccccc1)c1ccc(OCCN(C)C)cc1)c1ccccc1`: the AC50 was 6.74 µM (active) and 9.95 µM (active).

In the case of `CCOC(=O)CCCCCCCCC(=O)OCC`, the result was inactive.

As to `O=C(O)C(F)(F)OC(F)(F)C(F)(F)OC(F)(F)C(F)(F)C(F)(F)C(F)(F)F`, the outcome was inactive.

For `CC(=O)OC(C)(C)C1CC=C(C)CC1` (stereo not given), the outcome was inactive.

Turning to `CCCCN(CCO)CCO`, the result was inactive.

For the compound `C=CC(=O)OCC(CO)(COC(=O)C=C)COC(=O)C=C`, the AC50 is 0.404 µM (active).

In the case of `O=C1OC2(c3ccc(O)cc3Oc3cc(O)ccc32)c2ccccc21`, the outcome was inactive.

With `O=C(c1ccc(OCCN2CCCCC2)cc1)c1c(-c2ccc(O)cc2)sc2cc(O)ccc12`, the AC50 is 21 µM (active).

For `C=C(C)C(=O)OCCC(F)(F)C(F)(F)C(F)(F)C(F)(F)C(F)(F)C(F)(F)C(F)(F)C(F)(F)F`, the outcome was inactive.

In the case of `O=S1(=O)CC(Cl)(Cl)C(Cl)(Cl)C1`, the half-maximal activity concentration (AC50) was 0.518 µM (active).

In the case of `CC1(C)[C@H](C=C(Cl)Cl)[C@H]1C(=O)OCc1cccc(Oc2ccccc2)c1`, the result was inactive.

For the compound `C#C[C@]1(O)CC[C@H]2[C@@H]3CCc4cc(O)ccc4[C@H]3CC[C@@]21C`, the AC50 was 20 µM (active).

For `NC(=O)c1c(Cl)cccc1Cl`, the result was inactive.

Regarding `CCCCCCCCCCCCS`, the result was inactive.

Turning to `CCCO[Si](OCCC)(OCCC)OCCC`, the result was inactive.

As to `CC=CC(=O)C1=C(C)C=CCC1(C)C`, the result was inactive.
